From PubChem BioAssay
Activity calls are given as the source filed them. Unless noted, the rule behind the calls is not given here.

Columns and labels:
[1] = compounds binding Alexa647 anti-His antibody – biochemical, small-molecule microarray, 635 nm fluorescence, artefact control for SMM control protein annotation, primary screen (AID 1128); conditions: higher = more signal;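 note: score merges feature fluorescence with signal-to-noise for each printed compound spot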
[2] = test system: Human papillomavirus type 1a E7 protein (residues 1-88); experiment: HPV1a E7 small-molecule binders, primary screen, biochemical, small-molecule microarray, residues 1-88, 635 nm (AID 1129); conditions: small-molecule microarray binding, fluorescence 635 nm; higher = more signal
[3] = biological target: Focal adhesion kinase 1 (Homo sapiens) (UniProt Q05397); experiment: PTK2 protein binding on printed compound slides – biochemical, small-molecule microarray, 635/667 nm fluorescence, BSA, DTT, primary screen (AID 1130); conditions: 635 nm fluorescence, higher = more signal;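 note: composite of spot emission at 667 nm and signal to noise over triplicate slides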
[4] = test system: Fibrinogen (Alexa647-labelled); experiment: Alexa647-fibrinogen binding to printed small molecules – biochemical, small-molecule microarray, 635/667 nm fluorescence, artefact control for SMM control-protein annotation, profiling panel (AID 1131); conditions: fibrinogen-A647 binding fluorescence, higher = more signal;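 note: z-score merges 667 nm fluorescence with per-spot signal-to-noise over triplicate slides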
[5] = biological target: Follistatin (Homo sapiens) (UniProt P19883); experiment: FST protein binding to printed compounds – biochemical, small-molecule microarray, 635/667 nm fluorescence, primary screen (AID 1132); conditions: 635 nm fluorescence, higher = more signal
[6] = biological target: Fibroblast growth factor 2 (Homo sapiens) (UniProt P09038); experiment: basic fibroblast growth factor binding to printed compounds – biochemical, small-molecule microarray, 635/667 nm fluorescence, primary screen (AID 1133); conditions: FGF2, fluorescence 635/667, higher = more signal
[7] = JC-1 mitochondrial potential readout, lung cancer cells – cell-based, A549, JC-1 fluorescence, basal, 24 h, 100 nL, profiling panel (AID 1138); conditions: higher = more signal;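 note: A549 lung adenocarcinoma cells under basal conditions with no added stimulus; test concentration not given here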
[8] = test system: Lefty1; experiment: Lefty1 protein binding to printed compounds – biochemical, small-molecule microarray, 635/667 nm fluorescence, primary screen (AID 1139); conditions: fluorescence 635/667, higher = more signal
[9] = test system: wheat germ agglutinin (Triticum aestivum), Alexa647-labelled; experiment: Alexa647-WGA lectin binding to printed small molecules – biochemical, small-molecule microarray, 635/667 nm fluorescence, artefact control for SMM control-protein annotation, profiling panel (AID 1140); conditions: WGA-A647 binding, 635 nm fluorescence, higher = more signal;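 note: score merges 667 nm feature emission with signal to noise over triplicate slides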
[10] = biological target: Luciferin 4-monooxygenase (Photinus pyralis) (UniProt P08659); experiment: inhibition of purified Photinus pyralis luciferase – biochemical, luminescence, purified enzyme, 2006 set, primary screen (AID 1141); conditions: purified firefly luciferase, SteadyGlo luminescence, 30 min; higher = more signal, called active from +8 up or from −8 down;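 note: cell-free assay with purified firefly luciferase at 100 ng per well in PBS; test concentration not given here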
[11] = test system: Wnt5a (protein binding on small-molecule microarray); experiment: small molecules binding Wnt5a protein – biophysical, small-molecule microarray, 635/667 nm fluorescence, primary screen (AID 1142); conditions: 635 nm fluorescence, higher = more signal;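 note: fluorescence read at 667 nm with signal to noise per printed feature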
[12] = ATP-based viability of Huh7 replicon cells – cell-based, CellTiter-Glo luminescence, basal, 48 h, cytotoxicity control for HCV replication inhibitor project, primary screen (AID 1143); conditions: higher = more signal, called active from +8 up or from −8 down;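 note: Huh7 hepatoma cells carrying a hepatitis C replication reporter with no stimulus; test concentration not given here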
[13] = Pseudomonas biofilm growth suppression – PAO1 strain, BacTiter-Glo luminescence, LB-PBS, primary screen (AID 1144); conditions: P. aeruginosa PAO1 biofilm, 12 h, higher = more signal
[14] = basal CRE-LacZ reporter activity in PC12 – cell-based, unstimulated, primary screen (AID 1145); conditions: no forskolin, luminescence, 4.5 h, higher = more signal, called active from +8 up or from −8 down
[15] = forskolin-driven CRE-LacZ activity in PC12 – cell-based, CRE-LacZ reporter, forskolin-stimulated, primary screen (AID 1146); conditions: luminescence, 4.5 h, higher = more signal, called active from +8 up or from −8 down;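 note: PC12 cells with 6xCRE LacZ reporter stimulated by forskolin 10 µM; beta-galactosidase reporter signal reflecting CREB driven transcription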
[16] = biological target: Streptavidin (Streptomyces avidinii) (UniProt P22629); experiment: compounds binding control protein streptavidin – biophysical, small-molecule microarray, 635/667 nm fluorescence, artefact control for SMM compound annotation, primary screen (AID 1147); conditions: higher = more signal;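 note: signal reflects streptavidin binding to arrayed compounds as a control protein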
[17] = probe aInhba binding on compound microarray – biochemical, small-molecule microarray, 635/667 nm fluorescence, primary screen (AID 1148); conditions: higher = more signal;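 note: score merges 667nm spot fluorescence with signal-to-noise for antibody binding to printed compounds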
[18] = biological target: Torsin-1A (Homo sapiens) (UniProt O14656); experiment: TOR1A wild-type binding on microarray – cell lysate, small-molecule microarray, lysate, 635/667 nm, primary screen (AID 1149); conditions: COS7 hTOR1A-WT lysate, 635 nm fluorescence, higher = more signal
[19] = biological target: Torsin-1A (Homo sapiens) (UniProt O14656); experiment: torsin A mutant lysate binding on microarrays – cell lysate, small-molecule microarray, COS7 lysate, 635/667 nm fluorescence, primary screen (AID 1150); conditions: COS7 hTOR1A mutant lysate, 635 nm fluorescence, higher = more signal;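 note: score pools 667 nm emission and signal to noise measuring lysate protein binding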
[20] = test system: Sonic hedgehog protein (Shh); experiment: Sonic hedgehog microarray binding compounds – biochemical, small-molecule microarray, 635/667 nm fluorescence, primary screen (AID 1151); conditions: 635 nm fluorescence, higher = more signal;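 note: Shh protein binding to compounds spotted on small-molecule microarray slides; score combines spot fluorescence intensity with signal-to-noise across triplicate slides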

Streptavidin (Streptomyces avidinii), sequence (P22629 whole entry, looked up): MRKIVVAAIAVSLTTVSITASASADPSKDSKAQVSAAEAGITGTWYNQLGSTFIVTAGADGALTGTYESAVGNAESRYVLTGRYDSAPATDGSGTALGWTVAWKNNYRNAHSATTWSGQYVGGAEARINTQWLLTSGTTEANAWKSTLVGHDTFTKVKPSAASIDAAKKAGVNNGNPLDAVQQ
Fibroblast growth factor 2 (Homo sapiens), sequence (P09038 whole entry, looked up): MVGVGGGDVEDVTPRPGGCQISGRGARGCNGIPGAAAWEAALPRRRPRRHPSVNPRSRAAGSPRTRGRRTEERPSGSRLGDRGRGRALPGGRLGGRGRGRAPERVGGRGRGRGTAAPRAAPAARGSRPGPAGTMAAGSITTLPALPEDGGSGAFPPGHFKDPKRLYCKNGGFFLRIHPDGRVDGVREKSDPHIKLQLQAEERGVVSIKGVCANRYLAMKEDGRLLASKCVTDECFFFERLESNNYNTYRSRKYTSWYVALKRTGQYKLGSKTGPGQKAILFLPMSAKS
Luciferin 4-monooxygenase (Photinus pyralis), sequence (P08659 whole entry, looked up): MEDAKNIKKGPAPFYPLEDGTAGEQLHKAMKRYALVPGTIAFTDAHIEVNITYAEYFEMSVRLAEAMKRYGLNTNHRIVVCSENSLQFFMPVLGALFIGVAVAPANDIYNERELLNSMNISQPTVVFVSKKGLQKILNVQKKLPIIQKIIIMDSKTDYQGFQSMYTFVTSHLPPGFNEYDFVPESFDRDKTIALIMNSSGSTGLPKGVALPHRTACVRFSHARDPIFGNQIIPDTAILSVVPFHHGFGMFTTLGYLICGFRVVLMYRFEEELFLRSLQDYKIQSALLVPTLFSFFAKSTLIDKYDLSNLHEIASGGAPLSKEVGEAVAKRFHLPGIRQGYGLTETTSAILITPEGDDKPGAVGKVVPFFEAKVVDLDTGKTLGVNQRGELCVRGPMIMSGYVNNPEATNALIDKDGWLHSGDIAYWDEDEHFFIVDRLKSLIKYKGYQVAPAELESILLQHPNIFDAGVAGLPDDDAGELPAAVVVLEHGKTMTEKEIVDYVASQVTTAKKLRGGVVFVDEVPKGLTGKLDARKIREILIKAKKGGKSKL
Follistatin (Homo sapiens), sequence (P19883 whole entry, looked up): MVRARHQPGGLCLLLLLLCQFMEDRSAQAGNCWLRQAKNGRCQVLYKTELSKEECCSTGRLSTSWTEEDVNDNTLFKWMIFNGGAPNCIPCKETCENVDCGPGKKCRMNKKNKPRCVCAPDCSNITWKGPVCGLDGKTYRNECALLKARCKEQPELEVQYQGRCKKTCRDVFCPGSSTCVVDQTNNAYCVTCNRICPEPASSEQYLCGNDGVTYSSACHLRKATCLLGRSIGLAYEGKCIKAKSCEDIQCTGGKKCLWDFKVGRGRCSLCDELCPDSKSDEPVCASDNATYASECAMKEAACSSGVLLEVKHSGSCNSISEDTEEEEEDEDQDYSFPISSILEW
Torsin-1A (Homo sapiens), sequence (O14656 whole entry, looked up): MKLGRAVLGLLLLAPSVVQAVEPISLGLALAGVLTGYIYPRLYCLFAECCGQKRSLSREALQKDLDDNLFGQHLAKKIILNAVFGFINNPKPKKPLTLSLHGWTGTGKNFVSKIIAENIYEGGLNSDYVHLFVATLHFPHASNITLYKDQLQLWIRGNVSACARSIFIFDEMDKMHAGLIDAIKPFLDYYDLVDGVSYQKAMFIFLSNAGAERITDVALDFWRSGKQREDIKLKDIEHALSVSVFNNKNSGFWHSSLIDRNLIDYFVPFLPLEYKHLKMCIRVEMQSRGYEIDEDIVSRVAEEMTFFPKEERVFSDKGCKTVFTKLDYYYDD
Focal adhesion kinase 1 (Homo sapiens), sequence (Q05397 whole entry, looked up): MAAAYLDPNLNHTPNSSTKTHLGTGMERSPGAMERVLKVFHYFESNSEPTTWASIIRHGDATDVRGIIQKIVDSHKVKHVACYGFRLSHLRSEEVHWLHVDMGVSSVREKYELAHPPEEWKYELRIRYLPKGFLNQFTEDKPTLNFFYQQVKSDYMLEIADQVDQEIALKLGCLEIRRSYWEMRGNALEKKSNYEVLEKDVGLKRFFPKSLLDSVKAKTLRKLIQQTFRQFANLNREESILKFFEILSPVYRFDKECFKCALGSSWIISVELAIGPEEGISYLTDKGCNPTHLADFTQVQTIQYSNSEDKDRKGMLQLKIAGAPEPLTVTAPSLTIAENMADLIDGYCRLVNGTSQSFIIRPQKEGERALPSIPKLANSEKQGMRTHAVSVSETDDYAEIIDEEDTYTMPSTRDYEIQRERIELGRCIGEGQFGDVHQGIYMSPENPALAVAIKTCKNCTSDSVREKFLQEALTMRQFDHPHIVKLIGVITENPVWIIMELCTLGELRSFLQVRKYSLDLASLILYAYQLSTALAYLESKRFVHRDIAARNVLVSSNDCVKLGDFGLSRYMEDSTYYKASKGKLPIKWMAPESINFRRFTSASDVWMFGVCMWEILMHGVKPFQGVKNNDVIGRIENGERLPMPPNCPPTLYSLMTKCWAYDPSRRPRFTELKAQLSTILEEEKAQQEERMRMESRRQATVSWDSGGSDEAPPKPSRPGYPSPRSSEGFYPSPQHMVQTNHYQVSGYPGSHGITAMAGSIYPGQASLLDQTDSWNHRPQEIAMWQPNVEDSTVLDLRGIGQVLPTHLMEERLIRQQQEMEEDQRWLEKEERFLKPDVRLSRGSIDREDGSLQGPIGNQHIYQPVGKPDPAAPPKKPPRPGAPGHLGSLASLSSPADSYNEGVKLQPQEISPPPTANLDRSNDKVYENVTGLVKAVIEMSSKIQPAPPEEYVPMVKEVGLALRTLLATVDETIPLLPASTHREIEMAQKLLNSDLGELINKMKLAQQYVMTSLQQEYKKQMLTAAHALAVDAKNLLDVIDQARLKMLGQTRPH

Row | SMILES | composite z-score [1] | composite z-score [2] | composite z-score [3] | composite z-score [4] | composite z-score [5] | composite z-score [6] | z-score [7] | composite z-score [8] | composite z-score [9] | z-score [10] | composite z-score [11] | z-score [12] | z-score [13] | z-score [14] | z-score [15] | composite z-score [16] | composite z-score [17] | composite z-score [18] | composite z-score [19] | composite z-score [20]
1 | CC(C)C(=O)N[C@H]1CCCN1C(=O)C=Cc1ccccc1 | 0.508 | 0.899 | 0.225 | -0.198 | 0.438 | 0.54 | -0.509 | 1.13 | -0.441 | -0.0726 (inactive) | 0.121 | 0.623 (inactive) | 0.186 (inactive) | -0.255 (inactive) | -0.135 (inactive) | 0.111 | 0.0173 | 0.445 | 0.231 | 0.769
2 | C[C@@H](c1ccccc1)N1C(=O)[C@H]2[C@H]3[C@H](O)[C@H](O)CC(=NOCc4ccccc4)[C@@H]3CC[C@H]2C1=O | 0.151 | -0.513 | 0.0826 | 0.0844 | -0.7 | -0.0815 | -0.781 | -0.684 | 0.32 | 0.747 (inactive) | 0.0765 | 0.039 (inactive) | 1.01 (inactive) | 0.242 (inactive) | -0.166 (inactive) | 0.665 | -0.0762 | -0.407 | -0.325 | -0.742
3 | CCOC(=O)CCN1C(=O)[C@H]2[C@H]3[C@H](O)[C@H](O)CC(=O)[C@@H]3CC[C@H]2C1=O | 0.591 | 0.843 | -0.0508 | 0.532 | 0.64 | 1.28 | -0.466 | 1.38 | 0.157 | 0.426 (inactive) | 0.352 | -0.19 (inactive) | -0.401 (inactive) | 0.527 (inactive) | -0.671 (inactive) | 0.182 | -0.179 | 0.205 | 0.5 | 0.757
4 | C[C@H]1CC[C@H]2C(=O)OC(COc3ccc(C(C)(C)C)cc3)CN2[C@@H]1c1ccc(Br)cc1 (stereo not given in full) | 0.148 | 1.15 | 0.29 | 0.819 | 0.312 | 0.118 | 1.28 | 0.334 | 0.264 | -1.37 (inactive) | 0.253 | -0.259 (inactive) | -1.12 (inactive) | 2.36 (inactive) | -1.04 (inactive) | 0.468 | -0.176 | 0.213 | 0.179 | 0.0438
5 | CC(=O)OC[C@H]1O[C@H](CC=NO[C@@H](C)c2cn([C@H](CO)Cc3ccccc3)nn2)C=C[C@@H]1OC(C)=O | -0.0515 | 0.656 | -0.0806 | 0.827 | 0.679 | 0.45 | -1.56 | 1.05 | 0.233 | 1.36 (inactive) | 0.0065 | -2.35 (inactive) | -0.902 (inactive) | 1.67 (inactive) | 0.114 (inactive) | 0.777 | -0.0963 | 0.542 | 0.692 | 0.911
